From PubChem
HP1b chromo inh – blocks HP1-beta chromodomain binding to methylated histone tails; P83916; AlphaScreen HP1-beta / biotin-H3K9me3 peptide binding; Potency, µM (titrated, usually from 114 µM), for the others: at the top dose activity change, negative = inhibition, hits mostly inhibitors; 0.56% of 390,000 active; further: nearly all actives have a fitted effect of over 70% in size
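AlphaScreen: HP1-beta (50 nM) preformed 30 min with biotin-H3(1-18)K9me3 peptide (50 nM) in PBS pH 7.4, 0.01% Tween-20. Compound added for 30 min at RT, then streptavidin donor/nickel chelate acceptor beads (10 ug/mL) for 30 min.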
G9a block – inhibitors of human histone lysine methyltransferase G9a; Q96KQ7; G9a H3K9 monomethylation, AlphaScreen, 2 h; Potency, µM (doses to about 102 µM), for the others: top-dose activity, negative = inhibition, hits mostly inhibitors; 8.8% of 350,000 active; further: on the % scale 0 is the no-effect control and ±100 the full control effect; nearly all actives have a fitted effect of over 75% in size
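Chemiluminescent proximity detection of H3K9 monomethylation, read after 10 min bead incubation in the dark. Reaction: 20 nM G9a, 500 nM biotin-H3K9 peptide, 20 uM SAM cofactor, 2 h, room temperature, following 15 min enzyme-compound preincubation.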
Sfp inh – Sfp phosphopantetheinyl transferase inhibition | Q9F4F7 | 3.5% of 310,000 active | Biochemical Sfp PPTase activity, qHTS | Potency, µM, for the others: largest response in the series, negative = inhibition, hits mostly inhibitors | AID 1490;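 further: the enzyme is Sfp with the accession as filed and its product quenches rhodamine fluorescence; 0% = enzyme reaction without inhibitor and -100% = no enzyme wells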
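With Hepes-Na pH 7.6 buffer containing 10 mM MgCl2, Sfp (15 nM) modified BHQ-2-YbbR (12.5 uM) using rhodamine-CoA (5 uM). Two reads 30 minutes apart at 525/598 nm yielded each well's rate.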
BAZ2B inh – BAZ2B (human) inhibition. Q9UIF8. AlphaScreen BAZ2B-H3K14Ac peptide displacement. Potency, µM (titrated, usually from 114 µM), for the others: top-dose activity change, negative = inhibition, hits mostly inhibitors. 4.4% of 360,000 active; further: on the % scale 0 is the no-effect control and ±100 the full control effect; nearly all actives have a fitted effect of over 60% in size
Target sequence (Q9UIF8 whole entry, looked up): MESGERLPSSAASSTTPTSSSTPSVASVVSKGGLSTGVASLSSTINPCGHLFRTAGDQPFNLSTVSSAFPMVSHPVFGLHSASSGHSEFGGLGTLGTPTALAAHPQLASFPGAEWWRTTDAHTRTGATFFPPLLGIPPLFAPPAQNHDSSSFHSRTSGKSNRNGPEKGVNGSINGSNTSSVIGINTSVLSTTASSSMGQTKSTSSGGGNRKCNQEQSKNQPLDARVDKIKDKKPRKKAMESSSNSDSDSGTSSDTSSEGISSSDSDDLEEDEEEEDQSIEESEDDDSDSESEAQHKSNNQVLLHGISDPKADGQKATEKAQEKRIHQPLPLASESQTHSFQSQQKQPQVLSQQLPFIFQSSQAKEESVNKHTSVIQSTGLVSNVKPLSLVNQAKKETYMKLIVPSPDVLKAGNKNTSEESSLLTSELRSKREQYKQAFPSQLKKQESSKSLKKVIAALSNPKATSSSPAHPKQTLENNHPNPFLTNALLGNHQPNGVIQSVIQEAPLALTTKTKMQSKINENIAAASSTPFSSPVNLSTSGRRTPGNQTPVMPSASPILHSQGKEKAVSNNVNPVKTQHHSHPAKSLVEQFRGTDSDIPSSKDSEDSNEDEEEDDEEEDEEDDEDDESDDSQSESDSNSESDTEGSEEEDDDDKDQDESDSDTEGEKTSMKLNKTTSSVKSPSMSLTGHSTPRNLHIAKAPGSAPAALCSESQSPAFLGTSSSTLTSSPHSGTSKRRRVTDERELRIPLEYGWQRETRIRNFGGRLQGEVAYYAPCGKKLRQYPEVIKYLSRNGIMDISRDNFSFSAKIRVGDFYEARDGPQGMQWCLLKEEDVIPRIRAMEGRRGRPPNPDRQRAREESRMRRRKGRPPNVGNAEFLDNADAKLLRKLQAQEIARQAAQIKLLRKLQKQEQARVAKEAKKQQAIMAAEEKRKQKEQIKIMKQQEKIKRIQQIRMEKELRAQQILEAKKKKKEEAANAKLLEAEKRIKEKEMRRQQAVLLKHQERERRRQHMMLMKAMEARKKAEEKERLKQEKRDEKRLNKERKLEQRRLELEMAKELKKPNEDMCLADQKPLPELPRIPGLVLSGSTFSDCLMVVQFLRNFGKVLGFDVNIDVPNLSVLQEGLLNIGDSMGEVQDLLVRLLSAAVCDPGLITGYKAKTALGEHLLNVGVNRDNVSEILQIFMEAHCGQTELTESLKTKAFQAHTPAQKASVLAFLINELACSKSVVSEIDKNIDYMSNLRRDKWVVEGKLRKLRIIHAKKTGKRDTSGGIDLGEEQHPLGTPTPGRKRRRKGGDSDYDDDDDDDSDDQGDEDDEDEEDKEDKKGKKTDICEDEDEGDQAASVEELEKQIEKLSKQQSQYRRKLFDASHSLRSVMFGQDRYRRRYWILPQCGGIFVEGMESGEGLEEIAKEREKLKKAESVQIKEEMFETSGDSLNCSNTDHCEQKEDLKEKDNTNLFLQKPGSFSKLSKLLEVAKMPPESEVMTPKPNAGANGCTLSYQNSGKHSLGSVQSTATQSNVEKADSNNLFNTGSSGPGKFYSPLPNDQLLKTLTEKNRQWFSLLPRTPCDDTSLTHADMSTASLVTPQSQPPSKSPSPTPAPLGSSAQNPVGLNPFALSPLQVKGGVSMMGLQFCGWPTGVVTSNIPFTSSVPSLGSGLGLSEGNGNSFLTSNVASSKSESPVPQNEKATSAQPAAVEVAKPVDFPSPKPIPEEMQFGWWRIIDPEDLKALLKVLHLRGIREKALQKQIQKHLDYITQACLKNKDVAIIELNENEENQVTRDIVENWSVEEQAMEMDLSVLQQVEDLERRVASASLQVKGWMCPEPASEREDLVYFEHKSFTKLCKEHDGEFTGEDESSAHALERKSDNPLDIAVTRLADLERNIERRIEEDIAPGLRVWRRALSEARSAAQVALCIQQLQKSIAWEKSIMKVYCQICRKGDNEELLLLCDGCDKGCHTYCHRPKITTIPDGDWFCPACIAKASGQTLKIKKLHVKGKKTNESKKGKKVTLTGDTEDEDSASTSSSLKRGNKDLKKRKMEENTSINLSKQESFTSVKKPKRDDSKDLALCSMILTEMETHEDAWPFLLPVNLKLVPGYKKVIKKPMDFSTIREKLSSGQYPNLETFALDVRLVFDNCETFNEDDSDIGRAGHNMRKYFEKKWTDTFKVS
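AlphaScreen luminescence quantifies BAZ2B engagement of H3K14Ac peptide; the protein and biotinylated peptide are both at 50 nM final, buffer PBS pH 7.4 with 0.01% Tween-20, all steps at room temperature.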
JMJD2A Tudor inh – JMJD2A Tudor domain (human) inhibition; O75164; AlphaScreen JMJD2A-Tudor / H3K4me3 peptide binding; 4.4% of 390,000 active; AID 504339; Potency, µM (top dose mostly 114 µM), for inactives: at the top dose activity change, negative = inhibition, most hits filed as inhibitors; further: on the % scale 0 is the no-effect control and ±100 the full control effect; nearly all actives have a fitted effect of over 50% in size
Numbers without * were called inactive; u = inconclusive; x = no result shown; [ ] = another dose, or the depositor's remark. Sampled rows, rich in hits. Any-hit rate of the full collection: about 12%. The call rests on the fitted dose curve; in most records, active means well fitted curve in the direction sought with a large enough effect; inconclusive means small, poorly fitted or top-dose-only effect, or another doubt; inactive means no such curve, though single readings can be large; an effect the other way counts as inactive or inconclusive. Potency means the concentration at half of the fitted maximal effect.

SMILES | HP1b chromo inh | G9a block | Sfp inh | BAZ2B inh | JMJD2A Tudor inh
CCOC(=O)CSc1ccc(C(=O)Nc2ccc(Cl)cc2)cn1 | 32.8% | 14.8%[59 µM] | 16.2% | -11.7% | 4.2%
Cc1ccc(NS(=O)(=O)c2ccc(OCC(=O)NCC3CCCO3)cc2)cc1 (centres undefined) | -4.8% | 6.0% | 1.8% | 5.1% | 50.1µM*
CCN(CC)CCN1C(=O)C(=O)/C(=C(/O)c2ccc(F)cc2)C1c1cccnc1 (centres undefined) | 30.1% | 25.1µM* | 1.7% | -8.9% | -14.4%
CCOC(=O)C(C)On1c(-c2ccccc2)nc2ccc([N+](=O)[O-])cc21 (centres undefined) | -2.8% | -4.6%[12.7 µM] | -19.0% | u | u
NS(=O)(=O)c1ccc(CCNC(=O)c2cccc(OC(F)F)c2)cc1 | 47.8% | -27.9% | 12.4% | 11.1% | 2.5%
Cc1occc1-c1nnc(SCC(=O)N2CCCCC2)n1C | 16.9% | -6.7% | x | -4.6% | -7.6%
Cc1ccccc1C(=O)Nc1c(C(=O)N2CCN(C)CC2)cnn1-c1ccccc1 | 22.9% | x | x | x | -10.3%
COc1ccccc1NC(=O)Cc1noc(CSc2nnc(C(F)(F)F)n2C)n1 | 47.1% | 37.8% | 16.5% | -18.3% | -19.1%
CCC(c1nnnn1C(C)(C)C)N(Cc1ccco1)Cc1cc2cccc(C)c2[nH]c1=O (centres undefined) | -2.8% | u | 56.2µM* | u | -34.9%
Cc1cccc2c1NC(=O)C2=O | -12.5% | x | x | x | u
O=C1c2ccccc2C(=O)N1CSc1nnc(Nc2ccccc2F)s1 | 19.2% | 10µM* | 5.1% | -14.5% | -15.5%
COCCCNC(=O)Cn1c(=O)n(CCCC(=O)NCc2ccc(C)cc2)c(=O)c2ccccc21 | 32.6% | -4.5%[59 µM] | x | 4.1% | -6.5%
O=C(O)CCC(=O)Nc1ccc(-n2ccc(C(F)(F)F)n2)cc1 | 22.2% | x | -18.8% | -24.3% | -7.0%
O=C(CNC(=O)c1ccccc1F)N/N=C/c1cc(Br)ccc1OC(=O)/C=C/c1ccco1 | -20.0% | u | -5.5% | -33.8% | -34.3%
CCC1CN(C(=O)N2CCC(C(=O)NCCC3=CCCCC3)CC2)c2cc(C)ccc2O1 (centres undefined) | 23.2% | u | x | -18.4% | -16.4%
CCOc1ccc(/C=C2\SC(=S)N(NS(=O)(=O)c3ccc(C)cc3)C2=O)cc1OC | -10.0% | u | -21.8% | u | u
CCOc1ccccc1CNC(=O)CCCc1cn(C)c2ccccc12 | -6.2% | 50.1µM* | 7.6% | u | u
Cn1c(SCC(=O)Nc2cccc(F)c2)nnc1-c1cc2ccccc2o1 | 81.6% | 6.2%[12.7 µM] | 20.3% | -0.7% | 8.7%
Cc1ccc(C(=O)CSc2nnc(-c3cccnc3)n2N)cc1 | 12.7% | 31.6µM* | 0.6% | -5.8% | 50.1µM*
Cc1cnc(NC(=O)CCCc2nc3ccccc3s2)s1 | 8.3% | 35.5µM* | 39.8µM* | -8.5% | -7.1%
COc1ccc(Br)cc1/C=c1\sc2nc(-c3ccco3)nn2c1=O | -25.0% | u | u | 15.8µM* | 44.7µM*
CCOC(=O)c1c(C)noc1-c1ccco1 | 8.4% | 4.0% | 24.4% | -1.1% | -2.9%
O=C(c1ccncc1)N1N=C(c2ccc(Cl)cc2)CC1c1ccccc1O (centres undefined) | -11.1% | 20µM* | -82.0% | u | u
Cc1cc[n+](-c2[nH]c(=O)sc2/C=N/N=C(\[O-])c2ccccc2)cc1 | 9.9% | -38.8% | u | 50.1µM* | u
COc1ccc(S(=O)(=O)NCC(c2ccco2)N2CCN(c3ccccc3)CC2)cc1OC (centres undefined) | -6.1% | -8.2%[59 µM] | x | u | u
SMILES | HP1b chromo inh | G9a block | Sfp inh | BAZ2B inh | JMJD2A Tudor inh
Cc1ccc(N(CCC#N)C(=O)COC(=O)c2cc(C)no2)cc1 | 14.4% | 22.4µM* | x | 10.5% | -13.1%
O=C1/C(=C/c2ccncc2)SC(=S)N1Nc1ccccc1 | u | 31.6µM* | u | u | u
Nc1ccc(Cc2ccc(N)c(O)c2)cc1O | u | 50.1µM* | -0.9% | u | 39.8µM*
Cn1c(C(=O)N2CCCC(C(=O)c3ccc(C(F)(F)F)cc3)C2)cc(=O)n(C)c1=O (centres undefined) | 25.4% | -49.5% | 24.6% | -19.7% | -2.1%
CCOc1c(C=C(C#N)C#N)c2ccccc2n1CC | 20.7% | 10µM* | 50.1µM* | -38.6% | u
Cc1ccc(-c2noc(CCC(=O)N(C)c3ccccc3C)n2)cc1 | 43.3% | 11.6% | 50.1µM* | 2.4% | 3.7%
COc1ccc(-c2sc3ccc(N4CCOCC4)cc3c2C#Cc2ccsc2)cc1 | 160.6% | x | x | x | 18.6%
